An excerpt weighted towards active compounds, which were near 1% of everything screened.
CR mimetic SO = yeast age-related superoxide inhibition as caloric restriction mimetic. AID 2690. hit rate 0.18% among 330,000. superoxide response (% of plate mean), % at 10 µM. S. cerevisiae aged cells, superoxide DHE fluorescence; hits give low values;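 active = superoxide response under a set limit, about three screen SD below normal, cut at about 65% in these data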;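 note: yeast aged for seven days with compound at 30 °C before DHE staining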
CTSL1 counter = cathepsin L1 inhibition, PFM18AAP counter-screen | recombinant F. hepatica cathepsin L1, Z-Leu-Arg-MCA fluorescence | inhibition, % at 5.96 µM | hit rate 0.49% among 300,000;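 active = inhibition above the mean of all tested compounds plus 3 SD, set per screening campaign, cut at about 17% in these data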
V-ATPase pHluor = alters yeast V-ATPase proton transport. response, % at 10 µM. hit rate 0.37% among 350,000. S. cerevisiae, pHLuorin cytosolic pH fluorescence; in the data active = response mostly above about 7.3%, no sharp cut-off; inactive = mostly below about 5.4%; note: actives read high
hiPSC survival = increases survival of single human iPS cells; survival enhancement, % at 20 µM; AID 602274; hiPSC single-cell survival, ATPlite luminescence; 100% = ROCK inhibitor wells, 0% = DMSO; hit rate 0.044% among 360,000; in the data active = survival enhancement above about 18%;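 note: cells exposed to compounds for 16 hours before the ATP read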
V-ATPase pH SP = yeast V-ATPase proton transport regulation | shares compounds with V-ATPase pHluor | S. cerevisiae pHLuorin cytosolic pH | response, % at 10 µM | hit rate 2% among 980 | AID 602197; in the data active = response above about 24%
Hits are given with their value; – = inactive; · = not tested or not shown.

SMILES	CR mimetic SO	CTSL1 counter	V-ATPase pHluor	hiPSC survival	V-ATPase pH SP
O=C(O)CCCC(=O)N1CCCC1	–	–	11.8	–	–
COc1ccc(Nc2nc(-c3cccnc3)cs2)c(OC)c1	–	·	9.1	–	–
CCCCN(C(=O)c1cc(-c2ccco2)nc2ccccc12)c1c(N)n(CCC)c(=O)[nH]c1=O	–	·	–	–	·
COC(=O)c1ccc(/C=C(\C#N)C(=O)NC(C)c2ccccc2)cc1 (stereo not given)	–	–	–	–	·
CCOc1cc(/C=C/C(=O)c2ccc3c(c2)OCCO3)ccc1OCC(=O)N(C)C	–	–	14.9	–	–
O=S(=O)(NC1=NCCC1)c1ccc(F)cc1F	–	–	9.1	–	–
CC1(C)CC(=O)C(C(C2=C(O)CC(C)(C)CC2=O)c2cccs2)C(=O)C1 (stereo not given)	–	–	11	–	35
Cc1ccc(NC(=O)c2ncn(CCCNCc3ccccc3)n2)cc1C	·	·	–	–	·
COC(=O)N=Nc1c(O)n(Cc2ccccc2)c2ccccc12	–	–	–	–	·
CCOC(=O)Cn1c(-c2ccc(Cl)nc2)nc2ccccc21	–	–	–	–	–
CCNC(=O)CSc1nc(-c2ccc(F)cc2)cs1	–	–	8.1	–	–
O=[N+]([O-])c1ccc(-n2nnnc2-c2ccccc2)cc1	–	–	–	–	·
Cc1noc(C)c1C(=O)OCC(=O)Nc1ncc(Cl)c(C)c1Cl	–	·	11	–	–
C=CCOc1cccn2c(N(C)C(=O)c3ccncc3)c(CC)nc12	·	·	·	–	·
COC(=O)c1cc(=O)nc(NN=C2c3ccccc3-c3ccccc32)s1	·	·	·	–	·
COc1cc(/C=N/NC2=NC(C)(C)Cc3ccccc32)cc(OC)c1OC	–	–	8.2	–	–
CC(CNc1ccc(Cl)cc1)(CNc1ccc(Cl)cc1)[N+](=O)[O-]	·	·	8.8	–	–
O=c1c(Cl)c(O)c2cccc3c4ccccc4n1c23	–	–	–	–	·
COc1ccc(CNS(=O)(=O)c2ccc(C3CNC(=O)C3)cc2)cc1 (stereo not given)	–	–	12	–	–
Cc1noc(NS(=O)(=O)c2ccc(NC(=O)/C=C/c3ccccc3)cc2)c1C	–	·	13	–	–
CCOC(=O)Cn1c(S(=O)(=O)Cc2ccc(Cl)cc2)nc(-c2ccccc2)c1-c1ccccc1	–	–	–	–	·
C[C@@H]1COC(=O)[C@@H](CC(=O)OC(C)(C)C)C/C=C\C[C@H](CC(=O)NCCO)C(=O)N1	–	·	–	–	·
O=C(NCc1ccccc1)c1c(O)c2cccc3c2n(c1=O)CCC3	–	–	–	–	·
O=C(CCCN1C(=O)/C(=C/c2ccccc2Cl)SC1=S)NNC(=O)c1ccncc1	–	–	–	–	·
O=C(NC(=S)NC1CCSC1=O)c1cccs1 (stereo not given)	–	–	8.3	–	–
SMILES	CR mimetic SO	CTSL1 counter	V-ATPase pHluor	hiPSC survival	V-ATPase pH SP
Cc1c(NC(=O)COC(=O)C2(c3ccccc3F)CCCC2)c(=O)n(-c2ccccc2)n1C	–	–	10.6	–	–
CCOC(=O)Cn1c(C)cc(=O)c2ccccc21	–	–	–	–	–
COc1ccc(-c2cccc(-c3cc(=O)oc4cc(OC)c(OC)c(OC)c34)c2)cc1	–	·	8.2	–	–
Cc1ccc(-c2nnc(Nc3ccc(CC(N)=O)cc3)c3ccccc23)cc1S(=O)(=O)NCC1CCCO1 (stereo not given)	–	–	–	–	·
CCOc1ccc(NC(=O)CN(C)C(=O)c2cc(S(=O)(=O)N3CCCCC3)ccc2Cl)cc1OCC	–	–	–	–	·
OCCN(CC#CC(O)(c1ccccc1)C1CCCCC1)CCO (stereo not given)	–	–	–	–	·
CCOC(=O)Cn1c(=O)cc(C)c2ccccc21	–	–	–	–	–
COc1cc2cc(C(=O)N3CCN(Cc4ccc5c(c4)OCO5)CC3)[nH]c2cc1OC	–	–	–	–	·
COc1cc(NC(=S)NC(=O)c2ccccc2F)ccc1NC(=O)c1ccco1	–	–	54	–	–
COc1ccc(N2CCN(C(=O)c3ccc(S(=O)(=O)N4CCCCCC4)cc3)CC2)cc1	·	·	13	–	–
O=C(O)CCCCCCNS(=O)(=O)c1ccccc1	–	–	–	–	·
CC(NC(=O)N(Cc1ccccc1)Cc1ccc2c(c1)OCO2)(C(F)(F)F)C(F)(F)F	–	–	–	–	·
COc1ccc(Nc2sc(C(=O)c3ccc(Cl)cc3)c(N)c2C(=O)Nc2ccccc2OC)cc1	–	–	–	–	·
O=C(COC(=O)c1cnccn1)NCc1ccccc1Cl	·	·	–	–	·
CCOC(=O)Cn1c2ccccc2c2nc3ccccc3nc21	–	–	–	–	–
CCn1nnc(NC(=O)c2ccc(-c3ccc(Cl)cc3)o2)n1	–	–	7.1	–	–
Cc1cc(NC(=O)CN2C(=O)NC(CC(C)C)C2=O)ccc1Br (stereo not given)	–	·	–	–	·
